Most compounds without a hit are left out; they make up all but 2.9% or so of the library.
PLCb3 inh: PLC-beta3 (human) inhibition, primary screen; Q01970; Purified PLC-beta3, fluorogenic substrate, fluorescence; inhibition, % at 12.2 µM; 0.18% of 370,000 active; in the data active = inhibition above about 11%
Target sequence (Q01970 whole entry, looked up): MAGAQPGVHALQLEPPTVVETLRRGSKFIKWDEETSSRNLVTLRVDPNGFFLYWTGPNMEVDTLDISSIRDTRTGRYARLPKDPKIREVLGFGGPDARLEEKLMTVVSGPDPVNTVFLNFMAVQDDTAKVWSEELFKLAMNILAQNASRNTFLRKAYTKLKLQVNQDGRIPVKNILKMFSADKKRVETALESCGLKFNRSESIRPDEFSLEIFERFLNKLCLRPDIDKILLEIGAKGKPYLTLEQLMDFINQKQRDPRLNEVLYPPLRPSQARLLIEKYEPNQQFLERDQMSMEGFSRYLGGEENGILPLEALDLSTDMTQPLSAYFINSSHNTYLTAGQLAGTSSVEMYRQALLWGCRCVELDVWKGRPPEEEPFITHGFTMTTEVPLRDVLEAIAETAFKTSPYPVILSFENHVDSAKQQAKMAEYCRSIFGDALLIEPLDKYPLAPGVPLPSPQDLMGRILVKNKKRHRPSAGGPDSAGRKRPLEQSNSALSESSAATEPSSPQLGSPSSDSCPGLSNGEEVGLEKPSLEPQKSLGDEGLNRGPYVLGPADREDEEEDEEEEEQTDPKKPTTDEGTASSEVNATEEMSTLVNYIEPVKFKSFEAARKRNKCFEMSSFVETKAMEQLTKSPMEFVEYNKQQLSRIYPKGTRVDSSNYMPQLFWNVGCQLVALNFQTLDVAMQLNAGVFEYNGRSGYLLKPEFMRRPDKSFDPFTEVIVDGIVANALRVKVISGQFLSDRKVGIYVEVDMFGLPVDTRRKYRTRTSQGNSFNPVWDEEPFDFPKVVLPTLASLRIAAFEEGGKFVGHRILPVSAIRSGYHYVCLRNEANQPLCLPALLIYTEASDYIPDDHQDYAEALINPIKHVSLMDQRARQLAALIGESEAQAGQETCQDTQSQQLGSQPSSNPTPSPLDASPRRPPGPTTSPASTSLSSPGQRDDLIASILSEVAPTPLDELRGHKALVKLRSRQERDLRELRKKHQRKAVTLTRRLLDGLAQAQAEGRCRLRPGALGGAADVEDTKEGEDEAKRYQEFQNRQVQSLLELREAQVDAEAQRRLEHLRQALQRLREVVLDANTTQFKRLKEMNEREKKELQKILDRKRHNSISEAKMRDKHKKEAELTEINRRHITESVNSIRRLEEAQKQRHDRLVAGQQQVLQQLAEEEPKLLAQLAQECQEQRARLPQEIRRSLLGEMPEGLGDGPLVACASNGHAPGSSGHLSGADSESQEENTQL
PLCg1 inh: blocks human PLC-gamma1 enzyme activity; purified PLC-gamma1, fluorogenic substrate, fluorescence; inhibition, % at 12.2 µM; AID 720700; 0.84% of 370,000 active; in the data active = inhibition above about 9.5%
proKLK7 act: activates the human kallikrein-7 zymogen | 0.9% of 370,000 active | activation, % at 7 µM | purified proKLK7, EDANS-DABCYL substrate fluorescence; 100% is mature enzyme control, 0% vehicle | P49862;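 active = activation above the mean of all tested compounds plus 3 SD, computed per campaign excluding outliers beyond control limits, cut at about 13% in these data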
ADAM10 inh: ADAM10 inhibition, QFRET primary screen | O14672 | recombinant ADAM10, EDANS/DABCYL FRET peptide cleavage, 3 h | inhibition, % at 7 µM | 0.62% of 370,000 active | AID 720582;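 active = inhibition above a per-campaign cutoff equal to the mean of compounds falling between control-based bounds plus 3 SD, cut at about 20% in these data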
ADAM17 inh: inhibitors of human ADAM17; inhibition, % at 6.95 µM; recombinant ADAM17, EDANS/DABCYL FRET peptide cleavage; P78536; 0.83% of 370,000 active;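 active = inhibition above the mean of compounds lying between control limits plus 3 SD, set per campaign, cut at about 8.5% in these data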
proKLK7 act conf: proKLK7 activation, confirmation; shares compounds with proKLK7 act; purified proKLK7, EDANS-DABCYL substrate fluorescence; scaled: vehicle 0, mature enzyme 100; activation, % at 7 µM; 68% of 3,200 active;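 active = activation, as change over the incubation, above the mean of all tested compounds plus 3 SD, cut at about 13% in these data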
EDANS-DABCYL int: fluorescence interference counter-screen for KLK7 activators; shares compounds with proKLK7 act; EDANS-DABCYL substrate fluorescence interference, no enzyme, 4 h; solvent 0%, active enzyme control 100%; activation, % at 7 µM; 80% of 3,200 active;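 active = activation above the all-compound mean plus 3 SD, ignoring values outside control-based bounds, cut at about 4.8% in these data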;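 note: value is the 4 h activation minus the activation read at time zero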
K7 EDANS ctr: optically interferes with EDANS-DABCYL fluorescence, kallikrein-7 activator counter-screen; EC50, µM; 20% of 250 active; EDANS-DABCYL peptide fluorescence interference, no enzyme; shares compounds with proKLK7 act;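 active = compounds that raise the fluorescence signal in this interference counterscreen, with EC50 at or below 10 µM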;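 note: intact quenched peptide substrate alone read at 355 nm excitation and 520 nm emission; signal is fluorescence gain from T0 to T4 after four hours at room temperature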
Each line names hits and unclear results; the compound was inactive in the other large screens (follow-up assays come after a bar, where shown).

Cc1nc2ccccn2c1P(=O)(c1ccccc1)c1ccccc1	none (no result: proKLK7 act)
CCOC(=O)CC(=O)CSc1nc2c(c(C)c1C#N)CCC2	proKLK7 act 45 | proKLK7 act conf 75 | EDANS-DABCYL int 70
CO[C@@H]1[C@H](O)CC[C@]2(O)CN(c3ccccc3)[C@](C)([C@H](O)CC=C(C)C)[C@@H]12	none
COc1ccc(CCN2CC(C(=O)OCC(=O)NC(C)c3cccc(Cl)c3)CC2=O)cc1OC (stereo not drawn)	none
COc1ccc(-c2cc(C(F)(F)F)c(C#N)c(=O)[nH]2)cc1	proKLK7 act 17 | proKLK7 act conf 40 | EDANS-DABCYL int 43
NC(=O)COc1ccc2cc(-c3ccc(F)cc3)c(=O)oc2c1	proKLK7 act 33 | proKLK7 act conf inactive | EDANS-DABCYL int inactive
CC(=O)c1cc(-c2ccc3[nH]ccc3c2)c(=O)n2c1CCC2	none
CCOC(=O)C1CCN(c2ncnc3c2[nH]c2cccc(OC)c23)CC1	proKLK7 act 19 | proKLK7 act conf 23 | EDANS-DABCYL int 14 | K7 EDANS ctr inactive
COc1ccc(C(=O)COc2ccc3ccc(=O)oc3c2)c(OC)c1	none
CCOC(=O)c1ccc(Oc2c(C)oc3c(CN4CCN(C)CC4)c(O)ccc3c2=O)cc1	proKLK7 act 119 | proKLK7 act conf 76 | EDANS-DABCYL int 70
COc1ccc(Cn2c(C)cc(O)cc2=O)cc1	none
CC(=O)Oc1ccc2c(C)c(CC(=O)N3CCN(C(=O)C4COc5ccccc5O4)CC3)c(=O)oc2c1C (stereo not drawn)	proKLK7 act 155 | proKLK7 act conf 344 | EDANS-DABCYL int 368
COc1ccc2[nH]c3c(=S)nc[nH]c3c2c1	proKLK7 act 20.7 | proKLK7 act conf inactive | EDANS-DABCYL int inactive
Cc1c2cccn2cc[n+]1C	proKLK7 act 17.6 | proKLK7 act conf 31.9 | EDANS-DABCYL int 26.8
O=C(NCc1ccco1)Nc1ccc2nsnc2c1	proKLK7 act 27.0 | proKLK7 act conf 26.2 | EDANS-DABCYL int 29.0
O=C(NCC1CCCO1)c1cc(-c2ccncc2)nc2ccccc12 (stereo not drawn)	none
CCN(CC)Cc1c(O)ccc2c(=O)c(Oc3ccccc3OC)c(C)oc12	proKLK7 act 89.1 | proKLK7 act conf 65.0 | EDANS-DABCYL int 69.5
COc1cc(-c2ccc3oc(-c4ccsc4)c(C#CC4(O)CCCCC4)c3c2)cc(OC)c1OC	proKLK7 act 13 | proKLK7 act conf inactive | EDANS-DABCYL int 9.6
Cc1ccc(-c2nnc(SCC(=O)Nc3ccc(F)cc3F)n2Cc2ccco2)cc1	none
CCN(CC(=O)Nc1ccc(OC)cc1)C(=O)c1ccc(N2CCCC2=O)cc1	none
COc1ccccc1-c1cc(C(F)(F)F)c(C#N)c(=O)[nH]1	none
CCCCCCCCN1C(=O)[C@@H](CC(=O)NCCCOCCCC)C[C@@]2(C(=O)OC)C1=C[C@H](C(C)(C)C)O[C@@H]2C	none
Cc1cccc(NC(=S)NNC(=S)NC2CCCCC2)c1C	proKLK7 act 28 | proKLK7 act conf inactive | EDANS-DABCYL int inactive
COC(=O)C1=C(C)N(Cc2ccc(Cl)cc2)C(=S)NC1c1ccc(Br)cc1 (stereo not drawn)	none
COCCn1c(=S)[nH]c2cc(C(=O)NC3CCCCC3C)ccc2c1=O (stereo not drawn)	none
CCOc1ccccc1Oc1c(C)oc2cc(OC(=O)c3ccco3)ccc2c1=O	proKLK7 act 27.8 | proKLK7 act conf 272.2 | EDANS-DABCYL int 237.7
Nc1nccnc1C(=O)OCc1nc2sc3c(c2c(=O)[nH]1)CCCC3	proKLK7 act 49 | proKLK7 act conf 89 | EDANS-DABCYL int 75 | K7 EDANS ctr 6.5
CCOC(=O)N1CCC(NC(=O)c2ccc3c(c2)N(Cc2ccc(C)cc2)CCS3)CC1	none
CCN(CC)CCN(C(=O)c1ccc2c(c1)OCCO2)c1nc2cc3c(cc2s1)OCO3	none
COc1cc(N/C(N)=N/c2nc(C)cc(C)n2)cc(OC)c1	proKLK7 act 14 | proKLK7 act conf inactive | EDANS-DABCYL int inactive
N#Cc1cc(-c2ccccc2)c[nH]c1=O	proKLK7 act 20 | proKLK7 act conf inactive | EDANS-DABCYL int 10
CN1C(=O)[C@@]2(O[C@H]3C=CC=CN3C3=C2C(=O)CCC3)c2cccc(Br)c21	none
COc1cc(C(Nc2ccccn2)c2c(NC(=O)c3ccco3)sc(C)c2C)cc(OC)c1OC (stereo not drawn)	proKLK7 act 26 | proKLK7 act conf inactive | EDANS-DABCYL int inactive
O=C(NCCCN1CCCC1=O)c1cc2nc(-c3ccco3)cc(C(F)(F)F)n2n1	proKLK7 act 14 | proKLK7 act conf 13 | EDANS-DABCYL int inactive | K7 EDANS ctr inactive
CC1=C(C#N)C(C)C2=C(CC(C)(C)CC2=O)N1 (stereo not drawn)	proKLK7 act 16 | proKLK7 act conf 39 | EDANS-DABCYL int 40
CCOC(=O)N1CCN(C(=O)C[C@@H]2C(=O)N(Cc3ccc(OC)cc3)/C3=C/CCCCC[C@@]32C(=O)OCC)CC1	none
O=C(NCc1ccccc1)[C@@H]1CCCN1C(=O)[C@H]1CCCN1C(=O)c1ccc(F)cc1	none
COc1cccc(CN(C)C(=O)c2cc(COc3c(F)cccc3F)on2)c1	none
COc1ccccc1NC(=O)c1cc2c(s1)-c1ccccc1S(=O)(=O)C2	proKLK7 act 15 | proKLK7 act conf inactive | EDANS-DABCYL int inactive
CC1(C)Cc2c(ccc3ccccc23)C2=C(C(=O)N3CCCC3)C(=O)C(=O)N21	proKLK7 act 13 | proKLK7 act conf inactive | EDANS-DABCYL int inactive
CS(=O)(=O)N(CC(=O)N1CCOCC1)c1ccc2c(c1)OCO2	proKLK7 act 17 | proKLK7 act conf inactive | EDANS-DABCYL int inactive
Cc1cc(NC(=O)COC(=O)CSc2nc3cc(Cl)ccc3n2Cc2ccccc2)no1	proKLK7 act 13 | proKLK7 act conf inactive | EDANS-DABCYL int inactive
CCOc1ccc2c(c1)sc1nc(C(=O)OC)cc(=O)n12	proKLK7 act 17 | proKLK7 act conf 15 | EDANS-DABCYL int 16
CC(C)=CCc1c(O)ccc2c1OC(c1ccc(O)c(O)c1)CC2=O (stereo not drawn)	none
CCC1NC(C(=O)O)Cc2c1[nH]c1ccccc21 (stereo not drawn)	proKLK7 act 35.7 | proKLK7 act conf inactive | EDANS-DABCYL int 9.8
